# The supplement of paper PMC8728848
# Many of the other results were omitted from the sample, so the strongest signals are more common in it than they were.
# B1: SSP1 (Sclerotinia sclerotiorum), XP_001584968 (protein)
# chain: MGSSHHHHHHSSGLVPRGSHMSLLTTELACTSAPDQVLHLFFQDGQNILEARSPDGGNVWTTQDTIIAKDGDYNGSSMTCYYVDKDANFDNQPSIHLLYMNKDKQLTEKVKRMKGDNPIWEDAKVPDEVRKGPEQYSKLTSGSFNQGTGWNPNGSQWAYFSASKDGKMGIVEIRRTPKDPWHTETILEEKWGDELPGTALACVIGNGKIRVFLQHHDYSIILYENQNNTWHDRGTFIPKDKVQATTPLACTMTKDGSVHLFYVSKSNKIIHCTDGKKEEELINFFPGSKLGATSVENKITLFFRNLNPVNEVGTLENENGSWKHGTTVIPA
# Key:
# Experiment in all cases: glycan array binding signal (z-score within array); higher = stronger binding
# Settings in all cases: glycan notation: IUPAC condensed, linker removed
# [1] = biological target: Fuc(a1-2)Gal(b1-3)[Fuc(a1-4)]GlcNAc(b1-2)Man(a1-3)[Fuc(a1-2)Gal(b1-3)[Fuc(a1-4)]GlcNAc(b1-2)Man(a1-3)]Man(b1-4)GlcNAc(b1-4)GlcNAc
# How it was run: (§1)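 Arrays were curated from the Consortium for Functional Glycomics database, 3228 in total, and kept only where the protein sequence was available. Binding is expressed as a within-array Z-score. This score was averaged across arrays of the same protein sequence at different concentrations or buffers and across linkers, and negative values can be read as non-binding.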
# [2] = biological target: Fuc(a1-2)Gal(b1-3)[Fuc(a1-4)]GlcNAc(b1-3)[Gal(b1-4)GlcNAc(b1-6)]Gal(b1-4)Glc
# How it was run: as §1
# [3] = biological target: Fuc(a1-2)[Gal(a1-3)]Gal(b1-3)GlcNAc
# How it was run: as §1
# [4] = biological target: Fuc(a1-2)[Gal(a1-3)]Gal(b1-3)GlcNAc(b1-6)GalNAc
# How it was run: as §1
# [5] = biological target: Fuc(a1-2)[Gal(a1-3)]Gal(b1-4)GlcNAc(b1-6)GalNAc
# How it was run: as §1
# [6] = biological target: Fuc(a1-3)[Gal(b1-4)]GlcNAc(b1-3)Gal(b1-4)[Fuc(a1-3)]GlcNAc
# How it was run: as §1
# [7] = biological target: Gal(a1-3)Gal(b1-3)GlcNAc
# How it was run: as §1
# [8] = biological target: Gal(a1-3)[Gal(a1-4)]Gal(b1-4)GlcNAc
# How it was run: as §1
# [9] = biological target: Gal(b1-2)Gal
# How it was run: as §1
# [10] = biological target: Gal(b1-3)GalNAc
# How it was run: as §1
# [11] = biological target: Gal(b1-3)GalNAc(a1-3)[Fuc(a1-2)]Gal(b1-4)GlcNAc
# How it was run: as §1
# [12] = biological target: Gal(b1-3)GlcNAc(b1-2)Man(a1-3)[Gal(b1-3)GlcNAc(b1-2)Man(a1-6)]Man(b1-4)GlcNAc(b1-4)[Fuc(a1-6)]GlcNAc
# How it was run: as §1
# [13] = biological target: Gal(b1-3)[Fuc(a1-4)]GlcNAc(b1-2)Man
# How it was run: as §1
# [14] = biological target: Gal(b1-4)GlcNAc(b1-2)[Gal(b1-4)GlcNAc(b1-6)]Man(a1-6)[GlcNAc(b1-4)][Gal(b1-4)GlcNAc(b1-2)[Gal(b1-4)GlcNAc(b1-4)]Man(a1-3)]Man(b1-4)GlcNAc(b1-4)[Fuc(a1-6)]GlcNAc
# How it was run: as §1
# [15] = biological target: Gal(b1-4)GlcNAc(b1-3)Gal(b1-4)GlcNAc(b1-2)Man(a1-3)[Gal(b1-4)GlcNAc(b1-3)Gal(b1-4)GlcNAc(b1-2)Man(a1-6)]Man(b1-4)GlcNAc(b1-4)GlcNAc
# How it was run: as §1
# [16] = biological target: Gal(b1-4)GlcNAc(b1-3)Gal(b1-4)GlcNAc(b1-3)[Gal(b1-4)GlcNAc(b1-3)Gal(b1-4)GlcNAc(b1-6)]GalNAc
# How it was run: as §1
# [17] = biological target: Gal(b1-4)GlcNAc(b1-6)[Gal(b1-3)]GalNAc
# How it was run: as §1
# [18] = biological target: Gal3S(b1-4)Glc
# How it was run: as §1
# [19] = biological target: Gal4S6S(b1-4)GlcNAc
# How it was run: as §1
# [20] = biological target: GalNAc(b1-3)Gal
# How it was run: as §1
# [21] = biological target: GalNAc(b1-4)Gal(b1-4)Glc
# How it was run: as §1
# [22] = biological target: GlcA(b1-3)GlcNAc
# How it was run: as §1
# [23] = biological target: GlcA3S(b1-3)Gal(b1-4)GlcNAc(b1-2)Man
# How it was run: as §1
# [24] = biological target: GlcNAc(a1-3)Gal(b1-4)GlcNAc
# How it was run: as §1
# [25] = biological target: GlcNAc(a1-4)Gal(b1-4)GlcNAc(b1-3)Gal(b1-4)[Fuc(a1-3)]GlcNAc(b1-3)Gal(b1-4)[Fuc(a1-3)]GlcNAc
# How it was run: as §1
# [26] = biological target: GlcNAc(b1-3)Gal(b1-4)GlcNAc(b1-6)[Gal(b1-3)]GalNAc
# How it was run: as §1
# [27] = biological target: Man(a1-2)Man(a1-3)[Man(a1-6)]Man(a1-6)[Man(a1-2)Man(a1-3)]Man(b1-4)GlcNAc(b1-4)GlcNAc
# How it was run: as §1
# [28] = biological target: Man(a1-2)Man(a1-6)[Man(a1-3)]Man(a1-6)[Man(a1-2)Man(a1-2)Man(a1-3)]Man(b1-4)GlcNAc(b1-4)GlcNAc
# How it was run: as §1
# [29] = biological target: Man(a1-3)[Man(a1-6)]Man(a1-6)[Man(a1-3)]Man
# How it was run: as §1
# [30] = biological target: Neu5Ac(a2-3)Gal(b1-4)GlcNAc(b1-2)Man
# How it was run: as §1
# [31] = biological target: Neu5Ac(a2-3)Gal(b1-4)GlcNAc(b1-2)Man(a1-3)[Neu5Ac(a2-3)Gal(b1-4)GlcNAc(b1-2)Man(a1-6)]Man(b1-4)GlcNAc(b1-4)GlcNAc
# How it was run: as §1
# [32] = biological target: Neu5Ac(a2-3)Gal(b1-4)GlcNAc(b1-3)Gal(b1-4)GlcNAc
# How it was run: as §1
# [33] = biological target: Neu5Ac(a2-3)Gal(b1-4)[Fuc(a1-3)]GlcNAc(b1-6)[Neu5Ac(a2-3)Gal(b1-3)]GalNAc
# How it was run: as §1
# [34] = biological target: Neu5Ac(a2-3)Gal6S(b1-4)GlcNAc
# How it was run: as §1
# [35] = biological target: Neu5Ac(a2-6)Gal(b1-4)GlcNAc(b1-2)Man(a1-3)[Neu5Ac(a2-6)Gal(b1-4)GlcNAc(b1-2)Man(a1-6)]Man(b1-4)GlcNAc(b1-4)[Fuc(a1-6)]GlcNAc
# How it was run: as §1
# [36] = biological target: Neu5Ac(a2-6)Gal(b1-4)GlcNAc(b1-2)[Neu5Ac(a2-6)Gal(b1-4)GlcNAc(b1-4)]Man(a1-3)[GlcNAc(b1-4)][Neu5Ac(a2-6)Gal(b1-4)GlcNAc(b1-2)[Neu5Ac(a2-6)Gal(b1-4)GlcNAc(b1-6)]Man(a1-6)]Man(b1-4)GlcNAc(b1-4)GlcNAc
# How it was run: as §1
# [37] = biological target: Neu5Ac(a2-8)Neu5Gc(a2-3)Gal(b1-4)GlcNAc
# How it was run: as §1
binder,measurement,setting,value
B1,glycan array binding signal (z-score),[1],0.937
same,glycan array binding signal (z-score),[2],-0.405
same,glycan array binding signal (z-score),[3],0.084
same,glycan array binding signal (z-score),[4],7.05
same,glycan array binding signal (z-score),[5],-0.15
same,glycan array binding signal (z-score),[6],-0.07
same,glycan array binding signal (z-score),[7],2.88
same,glycan array binding signal (z-score),[8],2.85
same,glycan array binding signal (z-score),[9],0.5
same,glycan array binding signal (z-score),[10],-0.111
same,glycan array binding signal (z-score),[11],3.1
same,glycan array binding signal (z-score),[12],5.12
same,glycan array binding signal (z-score),[13],-0.358
same,glycan array binding signal (z-score),[14],0.197
same,glycan array binding signal (z-score),[15],8.48
same,glycan array binding signal (z-score),[16],-0.003
same,glycan array binding signal (z-score),[17],-0.405
same,glycan array binding signal (z-score),[18],1.38
same,glycan array binding signal (z-score),[19],-0.291
same,glycan array binding signal (z-score),[20],2.2
same,glycan array binding signal (z-score),[21],-0.27
same,glycan array binding signal (z-score),[22],0.484
same,glycan array binding signal (z-score),[23],-0.535
same,glycan array binding signal (z-score),[24],-0.477
same,glycan array binding signal (z-score),[25],2.28
same,glycan array binding signal (z-score),[26],-0.156
same,glycan array binding signal (z-score),[27],-0.017
same,glycan array binding signal (z-score),[28],-0.467
same,glycan array binding signal (z-score),[29],2.15
same,glycan array binding signal (z-score),[30],0.612
same,glycan array binding signal (z-score),[31],-0.45
same,glycan array binding signal (z-score),[32],0.123
same,glycan array binding signal (z-score),[33],1.79
same,glycan array binding signal (z-score),[34],-0.085
same,glycan array binding signal (z-score),[35],-0.364
same,glycan array binding signal (z-score),[36],0.132
same,glycan array binding signal (z-score),[37],9.08
